An excerpt weighted towards active compounds, which were near 11% of everything screened.
VP16 counter = VP16 counterscreen qHTS for inhibitors of ROR gamma transcriptional activity | Drosophila S2 Gal4-VP16 UAS-luciferase, luminescence, 20 h | hit rate 3.5% among 310,000 | Potency, µM (titrated, usually from 53.6 µM), for the others: at the highest dose activity, negative = inhibition, actives largely listed as inhibitors;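 note: Gal4-VP16 expression switched on by copper sulfate through the metallothionein promoter; potency is the fitted concentration of half-maximal effect; % is set by controls: 0 for no effect and ±100 for the full control effect; nearly all actives have a fitted effect of over 50% in size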
SW480 rereplic = A quantitative high throughput screen for small molecules that induce DNA re-replication in SW480 colon adenocarcinoma cells | hit rate 1.8% among 340,000 | SW480 DNA re-replication, Hoechst DNA content imaging, 48 h | Potency, µM (series often up to 46.1 µM), without a hit: at the top dose re-replication activation, usual class: activators; note: potency is the fitted concentration of half-maximal effect; % of control where 0% means no effect; nearly all actives have a fitted effect of over 55% in size
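Hoechst fluorescence of nuclei (405 nm excitation, 500-530 nm emission) measured by plate-scanning imager after 48 hr compound exposure at 37 C; re-replication scored as increased number of nuclei with elevated intensity.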
MCF10A rerep = A quantitative high throughput screen for small molecules that induce DNA re-replication in MCF 10a normal breast cells. MCF 10A DNA re-replication, Hoechst nuclear intensity, 48 h. Potency, µM (titrated, usually from 46.1 µM), for inactives: at the highest dose activity, positive = re-replication, actives largely listed as activators. hit rate 2.9% among 350,000. AID 624296, 2012; note: potency is the fitted concentration of half-maximal effect; % of control where 0% means no effect; nearly all actives have a fitted effect of over 50% in size
RORgamma inh = qHTS for inhibitors of ROR gamma transcriptional activity. Potency, µM (doses to about 53.6 µM), for the others: at the top dose activity change, negative = inhibition, hits mostly inhibitors. Drosophila S2 Gal4-RORgamma UAS-luciferase reporter, 20 h. Nuclear receptor ROR-gamma (Mus musculus), P51450. hit rate 5.4% among 310,000; note: potency is the fitted concentration of half-maximal effect; % is set by controls: 0 for no effect and ±100 for the full control effect; nearly all actives have a fitted effect of over 60% in size
Target sequence (P51450 whole entry, looked up, the tested form may be a part): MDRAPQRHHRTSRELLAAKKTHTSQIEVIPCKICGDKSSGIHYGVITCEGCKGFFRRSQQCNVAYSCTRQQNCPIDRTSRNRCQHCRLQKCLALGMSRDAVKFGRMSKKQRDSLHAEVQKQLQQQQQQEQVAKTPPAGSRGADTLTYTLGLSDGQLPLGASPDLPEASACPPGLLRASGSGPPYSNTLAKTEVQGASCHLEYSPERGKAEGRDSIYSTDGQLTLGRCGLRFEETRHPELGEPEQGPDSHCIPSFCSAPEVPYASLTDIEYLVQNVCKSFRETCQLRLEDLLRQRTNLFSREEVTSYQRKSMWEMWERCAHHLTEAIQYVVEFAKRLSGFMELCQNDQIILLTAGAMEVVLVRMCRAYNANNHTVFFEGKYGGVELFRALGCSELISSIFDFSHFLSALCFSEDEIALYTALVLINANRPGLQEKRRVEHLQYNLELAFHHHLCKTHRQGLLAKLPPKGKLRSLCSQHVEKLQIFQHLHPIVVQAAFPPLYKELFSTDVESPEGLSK
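Drosophila Schneider cells stably carrying a metallothionein-driven Gal4 DBD–ROR gamma fusion and a UAS-Photinus luciferase reporter were exposed to compound for 1 hr, then induced with copper sulfate (700 uM final) for 20 hr at ambient temperature before luminescence reading.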
IL-1B inflam inh = qHTS for Inhibitors of Inflammasome Signaling: IL-1-beta AlphaLISA Primary Screen; THP-1 LPS/ATP IL-1B secretion, AlphaLISA, 16 h; active compounds read low; activity change, % at 57.5 µM; hit rate 4.7% among 360,000; AID 743279, 2014; in the data active = activity change below about -50%; inconclusive = mostly about -30% to -49%; note: % is set by controls: 0 for no effect and ±100 for the full control effect
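Secreted IL-1B measured by AlphaLISA bead assay after 16 h compound exposure of THP-1 cells; compounds (final up to 57.5 uM) added 1 h before LPS (250 ng/mL) and ATP (1.25 mM) stimulation; lower signal means less secretion.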
Starred values were filed as active, the others as inactive; ? = inconclusive; · = not tested or not shown; [ ] = another dose, or the depositor's remark. Unless noted, calls come from the whole dose curve; as a rule, active = well fitted curve in the direction sought with a large enough effect; inconclusive = small, poorly fitted or top-dose-only effect, or another doubt; inactive = no such curve, though single readings can be large; an effect the other way counts as inactive or inconclusive.

SMILES | VP16 counter | SW480 rereplic | MCF10A rerep | RORgamma inh | IL-1B inflam inh
CCCCC1=C(C(=O)OCC)C(C(=O)OCC)Oc2ccccc21 (stereo unspecified) | -6.3% | -26.7% | -11.7% | 28.8% | 34.3
Cc1c(C(=O)c2ccc(N(C)C)cc2)c2ccccn2c1CCC#N | -4.2% | -1.6% | ? | 0.0% | -73.3*
Cc1cc(Br)cn2c(Cc3ccsc3)c(C3CCCCC3)nc12 | · | · | · | · | 0.0
CCOC(=O)c1cccc(NC(=O)c2c(NCc3ccccc3)[nH]c(=O)[nH]c2=O)c1 | · | ? | 5.8µM* | · | 98.9
CSc1ccc(NC(=O)NCCCN2CCC(Cc3ccccc3)CC2)cc1 | 3.7% | 151.3% | ? | ? | -54.3*
COc1cccc2cc(-c3ccnc(N)n3)oc12 | -1.8% | -4.3% | -3.0% | 0.9% | -18.9
CCN(CC1COc2ccccc2O1)C(=S)NC1CC2CCC1C2 (stereo unspecified) | ? | 1.1% | 0.8% | 8.91µM* | 35.4
Clc1ccc(-c2csc(=Nc3cccnc3)n2CCCn2ccnc2)cc1Cl | -10.5% | 0.1% | ? | ? | -87.7*
C=CCN(C(=O)c1csnn1)C(C(=O)NCc1ccc(F)cc1)c1ccccc1F (stereo unspecified) | 17.0% | -1.6% | 23.1% | 8.6% | -13.8
CC(=O)CCC(=O)O | 5.4% | 6.8% | 4.1% | 8.1%[10 µM] | ·
O=C(NC12CC3CC(CC(C3)C1)C2)c1ccccc1O | ? | 1.7% | 8.2µM* | 43.6% | -16.1
Cc1oc2cc3oc(=O)c(CCC(=O)NCCN4CCOCC4)c(C)c3cc2c1C | -3.8% | -4.8% | -2.3% | -4.2% | ?
COc1ccc(S(=O)(=O)NCCOc2ccccc2)cc1OC | ? | -2.0% | -3.1% | 27.5% | 0.0
Cc1ccc(S(=O)(=O)NC(=O)NC2CCCCCCC2)cc1 | -8.6% | -1.0% | -4.8% | 2.1% | ·
S=c1[nH]ncn1/N=C/c1ccccc1 | ? | -5.5% | 5.3% | ? | 19.1
COc1ccc(S(=O)(=O)Nc2cccc3c2O[C@H](CN(C)Cc2ccc(Cl)c(Cl)c2)[C@@H](C)CN([C@H](C)CO)C3=O)cc1 | · | ? | ? | · | -56.3*
CC(=O)Nc1ccc(NC(=O)C/C(C)=N/NC(N)=S)cc1 | -2.4% | 3.7% | 3.3% | ? | 19.3
Cc1cccc(C)c1NC(=O)NCc1ccco1 | -14.9% | -3.6% | 6.5% | -5.4% | 2.1
c1ccc(-c2noc(CN3CCN(c4ccccc4)CC3)n2)cc1 | 15.4% | -5.6% | -1.4% | 11.5% | 20.5
O=C(O)CN1C(=O)/C(=C/c2ccc(N3CCCCC3)o2)SC1=S | -0.7% | -4.4% | -2.5% | -16.2% | 6.5
O=C(c1ccc(Br)cc1)C(CN1CCOCC1)c1ccccc1 (stereo unspecified) | 20µM* | ? | 18.4µM* | 15.8µM* | -98.1*
CCc1c(C)[nH]n(-c2nc(-c3cccc([N+](=O)[O-])c3)cs2)c1=O | ? | -4.7% | -3.4% | 10µM* | -3.2
O=C(CSc1c2c(nc3ccc(Cl)cc13)CCCC2)NCCCN1CCOCC1 | -0.4% | ? | ? | ? | -92.9*
COC(=O)c1cc(NC(=O)c2ccc(OC)cc2)c(=O)oc1C | -20.5% | -3.1% | 2.9% | 13.3% | -10.9
COc1cccc(/C=N/NC(=O)CNC(=O)COc2ccccc2)c1O | 1µM* | 3.26µM* | 6.0% | 0.282µM* | 180.4
SMILES | VP16 counter | SW480 rereplic | MCF10A rerep | RORgamma inh | IL-1B inflam inh
Cc1cccc(OCC(=O)NCC(=O)N/N=C/c2cc(Br)cc(Br)c2O)c1 | 6.31µM* | ? | ? | 2µM* | 96.6
O=C(Cc1cnn(-c2ccccc2)c1)c1ccc(O)c(O)c1O | 11.4% | -9.0% | -5.4% | 30.7% | 41.0
COC(=O)c1ccc(C(=O)N(Cc2ccccc2)c2ccccc2)cc1 | -3.5% | 18.7% | ? | ? | 11.3
O=C(COc1ccccc1)NC(=S)Nc1cccc2c(O)cccc12 | · | · | · | · | 64.5
O=C(Cn1c(=O)oc2ccc(Cl)cc21)Nc1ccon1 | 0.3% | -3.4% | 0.8% | -16.3% | -3.4
COc1ccc(CNCCC(c2ccccc2)c2ccc(OC(C)C)cc2)cc1OC (stereo unspecified) | -6.9% | ? | ? | -30.5% | ·
CCc1nc2ccc(C(=O)N(CC)CCN(C)C)cn2c1N(C=O)CCC(C)C | · | · | · | · | 16.4
O=C(O)c1ccc(N/N=C/c2c[nH]c3ccccc23)cc1 | 0.316µM* | -32.3% | 0.3% | 0.0355µM* | 13.9
Cc1ccc(S(=O)(=O)N2C[C@H]3C(=O)C[C@@H](c4cccc(Cl)c4)N(S(=O)(=O)c4ccc(C)cc4)[C@H]3C[C@H]2c2ccccc2)cc1 | · | · | · | · | 26.0
COc1ccc(CCCC(=O)N/N=C/c2cccc(OC)c2O)cc1C | 0.126µM* | ? | 1.46µM* | 0.224µM* | 73.4
CCC(=O)NC(=S)NNC(=O)c1ccc(OC)cc1 | -3.5% | -3.2% | -9.3% | -19.2% | 55.6
COc1cc(/C=C2\CCC/C(=C\c3ccc(O)c(OC)c3)C2=O)ccc1O | -28.4% | ? | 4.11µM* | -24.4% | -94.7*
COc1ccc(OCC(O)CN2CCC(CN3C(=O)c4cccc5cccc(c45)C3=O)CC2)cc1 (stereo unspecified) | -12.4% | ? | 11.7% | 14.3% | ·
O=C(NC(=S)N1CCN(c2ccccc2)CC1)c1ccc(S(=O)(=O)N2CCOCC2)cc1 | 0.631µM* | ? | -0.5% | 0.708µM* | -9.8
CS(=O)(=O)c1nc(S(=O)(=O)c2ccc(Cl)cc2)c(NCCN2CCOCC2)s1 | 1.3% | 1.4% | 2.6% | 2.7% | -52.0*
COC(CNC(=O)c1ccc2nc(-c3cccs3)c(-c3cccs3)nc2c1)OC | -9.3% | 14.5% | ? | 22.0%[10 µM] | -51.2*

Compound activity deposited in PubChem by National Center for Advancing Translational Sciences (NCATS).
